# Test results as given in PubChem BioAssay AID686996 (Broad Institute, 2013).
# Where “and” joins values, the source holds several entries; their conditions need not be identical. Identical values can stand only once. The whole screen tested about 350,000 compounds, of which about 1,900 (0.54%) were called active.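 The calls were made as follows: active = mean inhibition across replicates at least about 35%, with every replicate also reaching that limit (limit read from the data); inconclusive = only one of the two criteria met; inactive = neither criterion met.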 The list comes from a sample in which actives are over-represented; it also holds similar structures and randomly drawn compounds. Where a structure was tested more than once in an assay, its records may differ in their call.
# Target: Caspase-6 (Homo sapiens) (UniProt P55212)
# Assay: inhibition of CASP6 peptide cleavage – biochemical, VEID-R110 fluorescence, single point, set 2, primary screen (AID 686996);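 also: 0% = median of neutral control wells and 100% = no fluorescence left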
# Conditions: purified caspase-6, Z-VEID-R110 cleavage fluorescence; at 12.5 µM; stronger effect = higher value
# Caspase-6 (Homo sapiens), sequence (P55212 24-179 limits assumed): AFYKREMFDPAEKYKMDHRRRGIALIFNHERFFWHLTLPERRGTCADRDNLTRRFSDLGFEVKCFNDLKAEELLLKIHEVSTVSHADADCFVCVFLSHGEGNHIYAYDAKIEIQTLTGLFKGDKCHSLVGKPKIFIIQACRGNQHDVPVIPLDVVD
# Caspase-6 (Homo sapiens), sequence (P55212 194-293 limits assumed): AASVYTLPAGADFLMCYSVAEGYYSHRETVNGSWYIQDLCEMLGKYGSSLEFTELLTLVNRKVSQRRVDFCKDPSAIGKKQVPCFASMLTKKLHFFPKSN
row,SMILES,inhibition
1,C[C@@H]1C[C@@H]2O[C@H]2/C=C\C=C\C(=O)Cc2c(Cl)c(O)cc(O)c2C(=O)O1,37.4% (active)
2,COc1ccc(C=Nc2cccc3ncccc23)cc1,44.7% (active)
3,CC1CN(C(=O)c2ccccc2NS(=O)(=O)c2cccc([N+](=O)[O-])c2)CC(C)O1 (stereo unspecified),0.082% (inactive)
4,CC(C)(C)S(=O)N1Cc2cc(C(=O)NCCCN3CCOCC3)nc(-c3cccc(-c4cc5ccccc5o4)c3)c2[C@H]1CCO (stereo partly specified),-2.64% (inactive)
5,CC(C)(C)[S@](=O)N1Cc2cc(C(=O)N3CCCCC3)nc(-c3cccc(-c4ccccc4F)c3)c2[C@@H]1CCO,-3.88% (inactive)
6,COc1ccc(CN(C)C[C@@H]2Oc3ccc(NC(=O)Nc4ccc(F)cc4)cc3CC(=O)N([C@@H](C)CO)C[C@H]2C)cc1,3.48% (inactive)
7,O=C(C[C@H]1CC[C@@H](NC(=O)Nc2ccc(F)cc2)[C@@H](CO)O1)NCCN1CCCC1,-1.07% (inactive)
8,COc1ccc(S(=O)(=O)N2CCC(C(=O)OCC(=O)c3ccccc3)CC2)cc1[N+](=O)[O-],-8.89% (inactive)
9,C[C@@H]1CN([C@@H](C)CO)C(=O)c2cccc(NS(=O)(=O)c3ccc(Cl)cc3)c2O[C@@H]1CN(C)Cc1ccccc1,0.793% (inactive)
10,COCC(=O)N1[C@@H](CO)[C@H](c2ccccc2)C12CN(C(=O)NC1CCCCC1)C2,-0.716% (inactive)
11,N#CC1=C(N)Oc2n[nH]c(CSc3ccccc3)c2C12C(=O)Nc1ccccc12 (stereo unspecified),7.38% (inactive)
12,CC(C)NC(=O)N(C)C[C@H]1Oc2ccc(NS(C)(=O)=O)cc2CC(=O)N([C@@H](C)CO)C[C@H]1C,-2.92% (inactive)
13,O=S(=O)(c1ccccc1)N1CC[C@@H]2[C@@H](CO)Nc3ccc(-c4ccccc4F)cc3[C@@H]21,-0.847% (inactive)
14,CC(=O)N(C1=C(Cl)C(=O)c2ccccc2C1=O)c1ccc(C(=O)O)cc1,91% (active)
15,COc1ccc(-c2cc(=O)oc3cc(OCC(=O)N[C@@H](Cc4c[nH]c5ccccc45)C(=O)O)ccc23)cc1,5.8% (inactive)
16,Cc1cccc(-c2ccc(C3[C@@H]4CN(C(=O)Nc5ccc(C(F)(F)F)cc5)C[C@H]3N4)cc2)c1 (stereo partly specified),17.5% (inactive) and -2.54% (inactive)
17,COc1cccc(NC(=O)Nc2ccc3c(c2)C(=O)N(C)[C@@H]2CC[C@@H](CC(=O)NCCc4ccccc4)O[C@H]2CO3)c1,1.41% (inactive)
18,Cn1c2c(c(=O)n(C)c1=O)C(c1cccc(F)c1)C(C#N)=C(N)O2 (stereo unspecified),1.86% (inactive)
19,Cc1cc(N=Nc2ccc3ccccc3c2)ccc1O,2.65% (inactive)
20,Cc1nnc(SCC(=O)Nc2ccc(S(=O)(=O)Nc3ccc(Cl)nn3)cc2)s1,35.3% (active)
21,C[C@@H]1CN([C@H](C)CO)C(=O)Cc2cc(NC(=O)NC3CCCCC3)ccc2O[C@H]1CN(C)S(=O)(=O)c1ccc(Cl)cc1,0.436% (inactive)
22,Oc1ccc(/C=N/N(Cc2ccccc2)c2ccccc2)cc1,-0.437% (inactive)
23,COc1ccc(NS(=O)(=O)c2ccc(F)cc2F)cn1,1.04% (inactive)
24,COC(=O)c1cccc(N2C(=O)C3C4C=CC(CC4)C3C2=O)c1 (stereo unspecified),3.07% (inactive)

row,SMILES,inhibition
1,CCO[C@H]1OC(C(=O)N2CCCCCCC2)=C[C@@H](c2ccc(C(F)(F)F)cc2)[C@@H]1CCCO,-1.98% (inactive) and 3.38% (inactive)
2,C[C@H]1CN([C@@H](C)CO)C(=O)Cc2cc(NS(=O)(=O)c3ccccc3)ccc2O[C@@H]1CN(C)Cc1ccc(C(=O)Nc2ccccc2N)cc1,39.7% (active)
3,CCCN1[C@H](C(=O)N2CCCCC2)[C@@H](CO)[C@@H]2Cn3c(ccc(-c4ccccc4F)c3=O)[C@@H]21,1.71% (inactive)
4,COC(=O)c1cn(C(=O)c2ccc(Cl)cc2)c2ccccc12,0.734% (inactive)
5,O=C(O)C(c1ccccc1)N1C(=O)/C(=C\c2ccc(-c3cccc(Cl)c3)o2)SC1=S (stereo unspecified),89.6% (active)
6,C[C@@H]1CN([C@H](C)CO)C(=O)c2c(c3ccccc3n2C)-c2ccccc2CO[C@H]1CN(C)S(=O)(=O)c1ccccc1F,-0.557% (inactive)
7,C[C@@H]1CN([C@H](C)CO)C(=O)c2cc(C#CC3CC3)cnc2O[C@@H]1CN(C)Cc1ccccn1,-0.477% (inactive)
8,COc1ccc2c3c([nH]c2c1)[C@H](CO)N(Cc1nccs1)CC31CCN(Cc2cccnc2)CC1,1.89% (inactive)
9,Cc1cccc(NC(=S)NCc2ccc3[nH]c4c(c3c2)CCCC4)c1,-0.948% (inactive)
10,CN(C)CC(=O)N[C@H]1CC[C@H](CCNC(=O)Nc2ccc(F)cc2)O[C@H]1CO,2.23% (inactive)
11,O=C(O)CCC(=O)NCc1ccc2[nH]c3c(c2c1)CCCC3,41.9% (active)
12,CN(C)CCCNC(=O)C[C@H]1CC[C@H]2[C@@H](COC[C@H](O)CN2C(=O)c2ccncc2)O1,0.773% (inactive)
13,O=C(O)Cn1cnc2c(NCc3ccccc3)ncnc21,-2.69% (inactive)
14,CC(C)c1ccc(C=NNc2ccc([N+](=O)[O-])cn2)cc1,-4.08% (inactive)
15,COc1ccc(NC(=O)c2sc(=O)n(Cc3ccc(S(=O)(=O)N(C)C)cc3)c2C)cc1,-0.522% (inactive)
16,COc1ccc(S(=O)(=O)Nc2ccc3c(c2)CC(=O)N([C@@H](C)CO)C[C@@H](C)[C@@H](CN(C)Cc2ccc(C(=O)Nc4ccccc4N)cc2)O3)cc1,-1.35% (inactive)
17,CCO[C@H]1OC(C(=O)N2CCOCC2)=C[C@@H](c2ccc3c(c2)OCO3)[C@@H]1CCCO,38.4% (active) and 1.81% (inactive)
18,CN(c1ccccc1)S(=O)(=O)c1cccc(NC(=O)Cc2ccc(Cl)cc2)c1,-0.727% (inactive)
19,COc1ccccc1C#Cc1ccc([C@@H]2[C@@H](CO)N3CCCCN(S(C)(=O)=O)C[C@@H]23)cc1,-2.85% (inactive)
20,Cc1c(C(=O)Nc2ccccc2)sc2nc3n(c(=O)c12)CCCCC3,14.7% (inactive)
21,O=C(NNC(=O)c1cc(S(=O)(=O)N2CCCCC2)ccc1Cl)c1ccccc1O,0.767% (inactive)
22,N#CC1=C(N)Oc2cc(N)ccc2C1c1ccccc1 (stereo unspecified),37% (active)
23,C[C@H](CO)N1C[C@H](C)[C@H](CN(C)CC2CCCC2)Oc2ncc(Br)cc2C1=O,0.088% (inactive)
24,COc1ccc(NS(=O)(=O)c2cccc3nsnc23)cc1Cl,-0.203% (inactive)

row,SMILES,inhibition
1,Cc1ccc(S(=O)(=O)/N=C2\C=C(NS(=O)(=O)c3ccc(C)cc3)C(=O)c3ccccc32)cc1,62.8% (active)
2,CCC(=O)N1[C@H](C(=O)OC)[C@@H](CO)[C@@H]2Cn3c(ccc(-c4cccc(F)c4)c3=O)[C@@H]21,-0.171% (inactive)
3,Cc1ccc(S(=O)(=O)N(C)C[C@@H]2Oc3c(NS(C)(=O)=O)cccc3C(=O)N([C@@H](C)CO)C[C@H]2C)cc1,0.89% (inactive)
4,O=C(CN1CCN(S(=O)(=O)c2cc(Cl)ccc2Cl)CC1)c1ccc(O)c(O)c1,35.7% (active)
5,C/C=C/c1ccccc1[C@@H]1[C@@H](CO)N(C(=O)CN2CCOCC2)[C@H]1C#N,-0.139% (inactive)
6,CCO[C@@H]1OC(C(=O)N2CCOCC2)=C[C@H](C)[C@H]1CCCO,-0.276% (inactive)
7,Cc1noc(C)c1S(=O)(=O)N(C)C[C@H]1OCCCC[C@@H](C)Oc2ccc(NC(=O)C3CCCCC3)cc2C(=O)N([C@H](C)CO)C[C@@H]1C,-3.38% (inactive)
8,CNC[C@@H]1OCCCC[C@@H](C)Oc2ccc(NS(C)(=O)=O)cc2C(=O)N([C@H](C)CO)C[C@@H]1C,-3.75% (inactive)
9,CC1CCCN(C(=O)c2cc(-c3ccco3)nc3ccccc23)C1 (stereo unspecified),2.88% (inactive)
10,O=C(CSc1nc(O)c(Cc2ccccc2)c(=O)[nH]1)Nc1nc2c(s1)CCCC2,9.11% (inactive)
11,Cc1cc(C)cc(C(=O)NC2C(=O)N3C(C(=O)O)=C(CSc4nnc(C)s4)CSC23)c1 (stereo unspecified),9.95% (inactive)
12,O=C(Cn1cnc2ccccc21)N/N=C/c1ccco1,1.45% (inactive)
13,CCC(=O)N(C)C[C@H]1Oc2ncc(C#Cc3cccnc3)cc2C(=O)N([C@H](C)CO)C[C@H]1C,2.38% (inactive)
14,COc1ccccc1NC(=O)N1C[C@H](O)COC[C@H]2O[C@H](CC(=O)NCCc3ccccc3)CC[C@@H]21,1.79% (inactive)
15,CCN=c1sc(C(=O)Nc2ccccc2)c(C)n1CC,67.5% (active)
16,O=C(C[C@@H]1CC[C@@H]2[C@H](COC[C@H](O)CN2S(=O)(=O)c2ccccc2F)O1)NCc1ccccc1F,4.05% (inactive)
17,O=S(=O)(Nc1ccccc1Cl)c1cccc2nsnc12,51.3% (active)
18,C[C@H](CO)N1C[C@H](C)[C@H](CN(C)S(C)(=O)=O)Oc2ccc(NC(=O)CCCN(C)C)cc2C1=O,-7.82% (inactive)
19,COc1ccccc1-c1nnc(NC(=O)c2cccc(N3C(=O)CCC3=O)c2)o1,6.24% (inactive)
20,CCS(=O)(=O)N1CC2(CN(Cc3cc(F)ccc3F)[C@@H](CO)c3c2c2ccc(OC)cc2n3C)C1,-1.32% (inactive)
21,O=C(C[C@@H]1C=C[C@H](NC(=O)C2CCOCC2)[C@H](CO)O1)NCc1ccncc1,-0.812% (inactive)
22,N#CC1=C(N)Oc2[nH]c(=S)[nH]c(=O)c2C12C(=O)Nc1ccccc12 (stereo unspecified),45.4% (active)
23,C[C@@H]1CN([C@@H](C)CO)C(=O)c2cc(NS(=O)(=O)c3ccc(Cl)cc3)ccc2O[C@H]1CN(C)S(=O)(=O)c1cn(C)cn1,-0.705% (inactive)
